Experimental data from PubChem BioAssay (NCATS).
Inconclusive results are not listed. Active and inactive are the calls of the source. Calls follow the shape of the dose curve; as a rule, active = well fitted inhibition curve with a large enough effect; inconclusive = small, poorly fitted or top-dose-only effect; inactive = no such curve, though single readings can be large or run the other way.

Tested on: Zika virus NS2B-NS3 protease (unlinked complex)
Experiment: Primary screen GU Rhodamine qHTS for Zika virus inhibitors: Unlinked NS2B-NS3 protease assay (AID 1347159); also: nearly all actives have a fitted effect of over 60% in size
Conditions: Recombinant ZIKV NS2B-NS3 protease, Rhodamine110 substrate fluorescence; series mostly up to 107 µM; activity change, negative = inhibition: at the top concentration
Outline: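 Noncovalent NS2B hydrophilic domain/NS3 protease complex (25 nM final) in 10 mM Tris-HCl pH 8.0, 0.01% Tween 20, preincubated 15 min with compounds (up to 114 microM), then 1.5 microM Rhodamine110 substrate. Fluorescence change over 15 min fitted to 4-parameter Hill.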
% is scaled to controls: 0 for no effect and ±100 for the full control effect.

SMILES | activity change, negative = inhibition
C[C@@](O)(COc1ccc(C#N)cc1)C(=O)Nc1ccc(C#N)c(C(F)(F)F)c1 | -8.39% (inactive)
Cn1ncnc1COc1nn2c(-c3c(F)cccc3F)nnc2cc1C1CCC1 | 4.73% (inactive)
C=C1[C@@H]2CC[C@@]3(C)[C@H](c4ccoc4)OC(=O)C[C@]13O[C@H]1CC(=O)C(C)(C)[C@H](C(OC(C)=O)C(=O)OC)[C@]12C (some centres undefined) | 25.5% [at 57.1 µM] (inactive)
CC1C/C=C/C(O)C(O)CC/C=C/c2cc(O)cc(O)c2C(=O)O1 (centres undefined) | -15.1% (inactive)
C[C@H]1O[C@@H](O[C@H]2C[C@@H](O)[C@]3(CO)C4C(CC[C@]3(O)C2)[C@@]2(O)CC[C@H](C3=CC(=O)OC3)[C@@]2(C)C[C@H]4O)[C@@H](O)[C@@H](O)[C@H]1O (some centres undefined) | -4.77% [at 32.5 µM] (inactive)
CC[C@H]1CN2CC[C@H]1C[C@@H]2[C@@H](O)c1ccnc2ccc(OC)cc12 | 20.4% (inactive)
CCC(C)(C#N)O[C@@H]1O[C@H](CO)[C@@H](O)[C@H](O)[C@H]1O (some centres undefined) | 2.56% (inactive)
COC1CC(=O)C23C(=O)NC(CC(C)C)C2C(C)=C(C)C(OO)C3/C=C(\C)CCC(O)C1O (centres undefined) | -0.834% [at 57.1 µM] (inactive)
COC1CC(O[C@H]2CC[C@@]3(C)C(=CCC4C3C(O)[C@@H](O)[C@]3(C)[C@@H](C(C)=O)CC[C@]43O)C2)OC(C)C1OC1CC(OC)C(OC2OC(C)C(O)C(O)C2O)C(C)O1 (some centres undefined) | 10.7% [at 32.5 µM] (inactive)
CC(=O)OC12C(O)C(C)C3(O)C4C=C(C)C(=O)C4CC(CO)=CC3C1C2(C)C (centres undefined) | 7.49% [at 57.1 µM] (inactive)
Cc1cn(C[C@H](N)C(=O)O)c(=O)n(Cc2cc(-c3ccccc3)sc2C(=O)O)c1=O | -0.303% (inactive)
COC1CC(OC2CCC3(C)C(CCC4C3CCC3(C)C(C5=CC(=O)OC5)C(OC(C)=O)CC43O)C2)OC(C)C1OC1OC(CO)C(O)C(O)C1O (centres undefined) | -25.8% [at 32.5 µM] (inactive)
CN1[C@@H]2CC[C@H]1CC(OC(=O)C1C=Nc3ccccc31)C2 (some centres undefined) | 32.7% (inactive)
COc1cc(C(=O)O[C@H]2[C@@H]3C=CO[C@@H](O[C@@H]4O[C@H](CO)[C@@H](O)[C@H](O)[C@H]4O)[C@@H]3[C@@]3(CO)O[C@@H]23)ccc1O | 15.8% [at 57.1 µM] (inactive)
C=C(CO)C(=O)O[C@H]1C/C(C)=C/CC/C(CO)=C/[C@H]2OC(=O)C(=C)[C@H]12 | -3.63% (inactive)
CN1CCCC1CCOC(c1cc2nccc(C(=O)O)c2[nH]1)c1ccccc1Cl (centres undefined) | 0% (inactive)
C/C=C(\C)C(=O)OC1CC2C(CC=C3CC(OC4CC(OC)C(OC5CC(OC)C(OC6OC(C)C(OC7OC(CO)C(O)C(O)C7O)C(OC)C6O)C(C)O5)C(C)O4)CCC32C)C2(O)CCC(C(C)=O)C12C (centres undefined) | -9.87% [at 32.5 µM] (inactive)
CO[C@H]1[C@H](O)[C@H](O[C@H]2CC[C@]3(C)C4CC[C@]5(C)[C@H](C6=CC(=O)OC6)CC[C@]5(O)C4CC[C@@H]3C2)O[C@@H](C)[C@@H]1O (some centres undefined) | 17.1% [at 57.1 µM] (inactive)
CCc1c(C(=O)C(N)=O)c2c(OCC(=O)OC)cccc2n1Cc1ccccc1 | 17.9% (inactive)
Cc1c(Cl)cccc1S(=O)(=O)Nc1nc(CC(=O)N2CCN(C)CC2)cs1 | 27.5% (inactive)

SMILES | activity change, negative = inhibition
CCC1NC(=O)C2C(Cl)C(Cl)CN2C(=O)C(C(C)O)NC(=O)CC(c2ccccc2)NC(=O)C(CO)NC1=O (centres undefined) | -10.8% [at 32.5 µM] (inactive)
COc1cc(CCNCc2ccccc2O)c(OC)cc1C#N | 15.3% (inactive)
COCC1OC(=O)c2coc3c2C1(C)C1=C(C3=O)C2CCC(=O)C2(C)CC1O (centres undefined) | 15.3% (inactive)
CC(N)Cc1c[nH]c2ccccc12 (centres undefined) | 9.23% (inactive)
CN[C@H]1[C@H](O)[C@H](O[C@@H]2[C@@H](O)[C@H](O[C@H]3O[C@H]([C@H](C)O)[C@@H](O)[C@H](O)[C@H]3N)[C@@H](N)C[C@H]2N)OC[C@@]1(C)O | 3.09% (inactive)
C/C=C(\C)C(=O)O[C@H]1[C@H](OC(C)=O)[C@]2(CO)[C@H](O)[C@H](O)[C@]3(C)C(=CCC4[C@@]5(C)CC[C@H](O[C@@H]6O[C@H](C(=O)O)[C@@H](O)[C@H](O[C@@H]7OC[C@H](O)[C@H](O[C@@H]8OC[C@H](O)[C@H](O)[C@H]8O)[C@H]7O)[C@H]6O[C@@H]6O[C@H](CO)[C@@H](O)[C@H](O)[C@H]6O)C(C)(C)C5CC[C@]43C)[C@@H]2CC1(C)C (some centres undefined) | -9.49% [at 19.1 µM] (inactive)
CN1C(=O)c2ccccc2NC(=O)C1Cc1ccccc1 (centres undefined) | 0.117% (inactive)
CCN1C[C@]2(OC(=O)c3ccccc3NC(C)=O)CC[C@H](OC)[C@@]34[C@@H]2C[C@@H]([C@@H]13)[C@@]1(O)C[C@H](OC)[C@H]2C[C@@H]4[C@]1(O)[C@H]2OC | 7.89% (inactive)
COc1ccccc1CN[C@H]1C2CCN(CC2)[C@H]1C(c1ccccc1)c1ccccc1 | 35.3% (inactive)
OC1(c2ccc(Cl)cc2)c2ccccc2C2=NCCN21 (centres undefined) | 24.6% (inactive)
COC1C(O)C(OC2CCC3(C=O)C(CCC4C3CCC3(C)C(C5=CC(=O)OC5)CCC43O)C2)OC(C)C1OC1OC(CO)C(O)C(O)C1O (centres undefined) | 22.6% [at 32.5 µM] (inactive)
Clc1ccc(N2C[C@H]3CC[C@@H](C2)N3)nn1 | -26.5% (inactive)
C=C[C@H]1[C@H](O[C@@H]2O[C@H](CO)[C@@H](O)[C@H](O)[C@H]2O)OC=C2C(=O)OCC[C@H]21 | 23.6% (inactive)
CC(=O)OC1CC(O)C2(C)C(CC(OC(C)=O)C3(C)C2CCC2(C)C(c4ccoc4)C(=O)C4OC423)C1(C)C (centres undefined) | -9.25% [at 57.1 µM] (inactive)
COc1cc(C)[nH]c(=O)c1CNC(=O)c1c(C)n([C@H](C)C2CCOCC2)c2ccccc12 | -7.71% (inactive)
CC1=C2C[C@H]3[C@@H](CC=C4C[C@@H](O)CC[C@@]43C)[C@@H]2CC[C@]12O[C@@H]1C[C@H](C)CN[C@H]1[C@H]2C | -7.9% (inactive)
COC1C(O)C(C)OC(OC2C(CO)O[C@@H](O[C@@H]3CC4CCC5C(CC[C@]6(C)[C@@H](C7=CC(=O)OC7)CC[C@]56O)[C@@]4(C)[C@H](O)C3)C(O)C2O)C1O (some centres undefined) | 8.9% [at 32.5 µM] (inactive)
CC(C)C1(OO)C=C2C(=O)CC3C(C)(C(=O)O)CCCC3(C)C2CC1 (centres undefined) | 22.9% (inactive)
CCOc1ccccc1-n1c(C(C)N2CCN(C(=O)COc3ccc(Cl)cc3)CC2)nc2ccccc2c1=O (centres undefined) | -2.07% (inactive)
